Inconclusive results are not listed. Where a call stands in place of a potency, no number is given. Calls of active or inactive are those of the source. Calls follow the shape of the dose curve; as a rule, active = well fitted cell-killing curve with a large enough effect in the repeat runs; inconclusive = weak or mixed curves, or effect the other way; inactive = no such curve, though single readings can be large or run the other way.
Experiment: qHTS assay to identify small molecule agonists of the vitamin D receptor (VDR) signaling pathway - cell viability counter screen (AID 743224)
Conditions: VDR-bla HEK293T viability, CellTiter-Glo luminescence, 16 h; series mostly up to 62.6 µM
Procedure, shortened: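 VDR-bla cells were preincubated 4 h at 37C/5% CO2, then exposed to compounds for 16 h. After the 2 h room-temperature bla FRET read, CellTiter-Glo was added to the same wells and luminescence read after 30 min.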
In the case of C=C(C)C(=O)O[C@H]1C[C@@H]2CC[C@@]1(C)C2(C)C, the Potency is reported as “inactive”.
For O=S1(=O)CC=CC1, the Potency was “inactive”.
In the case of Oc1cccc2ccccc12, the Potency is reported as “inactive”.
In the case of CC(=O)c1ccccc1, the Potency is reported as “inactive”.
For C=C(C)C(=O)OCCOCCOCCOC(=O)C(=C)C, the Potency was “inactive”.
In the case of O=C(O)CCCCCCCCCCC(=O)O, the Potency is reported as “inactive”.
With O=c1[nH]c(=O)n([C@H]2CCCO2)cc1F the Potency was “inactive”.
In the case of CC(C)c1ccc(S(=O)(=O)O)cc1, the Potency is reported as “inactive”.
In the case of O=[N+]([O-])c1ccc(/C=C/c2ccc([N+](=O)[O-])cc2S(=O)(=O)O)c(S(=O)(=O)O)c1, the Potency is reported as “inactive”.
With O=C=NCCCCCCN=C=O the Potency was “inactive”.
In the case of OCc1cccnc1, the Potency is reported as “inactive”.
With COc1ccc2cc([C@H](C)C(=O)O)ccc2c1 the Potency was “inactive”.
With C[Si](O[Si](C)(C)C)O[Si](C)(C)C the Potency was “inactive”.
In the case of C/C=C1/CC2C=CC1C2 (stereo unspecified), the Potency is reported as “inactive”.
With CC1CCC2CC1C2(C)C (stereo unspecified) the Potency was “inactive”.
With O=C(CC(C(=O)OC1CCCCC1)S(=O)(=O)O)OC1CCCCC1 (stereo unspecified) the Potency was “inactive”.
With c1ccc2c(c1)ccc1ccccc12 the Potency was “inactive”.
In the case of CCN(CC)CCCC(C)Nc1ccnc2cc(Cl)ccc12 (stereo unspecified), the Potency is reported as “inactive”.
For CCCCCC/C(C=O)=C\c1ccccc1, the Potency was “inactive”.
In the case of C=C(C)C(=O)Nc1ccc(Cl)c(Cl)c1, the Potency is reported as “inactive”.
With CCCCC(CC)COC(=O)C(C#N)=C(c1ccccc1)c1ccccc1 (stereo unspecified) the Potency was “inactive”.
With CCCCCCCCCCCCOCCO the Potency was “inactive”.
In the case of OCCOCCOCCO, the Potency is reported as “inactive”.
With CN(C)CCCN the Potency was “inactive”.
In the case of CCCCN(CCCC)CCCC, the Potency is reported as “inactive”.
For O=C(O)c1ccccc1C(c1ccc(O)cc1)c1ccc(O)cc1, the Potency was “inactive”.
With CCCCCC1=CCCC1=O the Potency was “inactive”.
In the case of O=C(O)c1ccc2c(c1)C(=O)OC2=O, the Potency is reported as “inactive”.
With N[C@@H](Cc1cc(I)c(Oc2cc(I)c(O)c(I)c2)c(I)c1)C(=O)O the Potency was “inactive”.
With O=C(O)c1cc(O)c(O)c(O)c1 the Potency was “inactive”.
With c1c[nH]cn1 the Potency was “inactive”.
For c1ccc2scnc2c1, the Potency was “inactive”.
With CC(=O)Nc1ccccc1 the Potency was “inactive”.
In the case of C#CCN(C)Cc1ccccc1, the Potency is reported as “inactive”.
In the case of CCCCCCCCCC, the Potency is reported as “inactive”.
For O=C(O)[C@H](O)[C@@H](O)[C@H](O)[C@H](O)CO, the Potency was “inactive”.
With O=C(Oc1ccccc1)c1ccccc1 the Potency was “inactive”.
In the case of CC(c1cc2ccccc2s1)N(O)C(N)=O (stereo unspecified), the Potency is reported as “inactive”.

Experiment: qHTS assay to identify small molecule antagonists of the vitamin D receptor (VDR) signaling pathway - cell viability counter screen (AID 743225)
Conditions: VDR-bla HEK293T viability, CellTiter-Glo luminescence, 16 h; series mostly up to 61 µM
Procedure, shortened: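 Cytotoxicity counter screen read by CellTiter-Glo luminescence (30 min, room temperature) in the same wells as the VDR-bla antagonist readout. HEK 293T VDR-UAS-bla cells had 16 h at 37C with compound and 3 nM (final) 1-alpha,25-dihydroxyvitamin D3, then 2 h with FRET substrate.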
For C=C(C)C(=O)O[C@H]1C[C@@H]2CC[C@@]1(C)C2(C)C, the outcome was “inactive”.
In the case of O=S1(=O)CC=CC1, the outcome is reported as “inactive”.
In the case of CC(=O)c1ccccc1, the outcome is reported as “inactive”.
In the case of O=C(O)CCCCCCCCCCC(=O)O, the outcome is reported as “inactive”.
In the case of O=c1[nH]c(=O)n([C@H]2CCCO2)cc1F, the outcome is reported as “inactive”.
With CC(C)c1ccc(S(=O)(=O)O)cc1 the outcome was “inactive”.
For O=[N+]([O-])c1ccc(/C=C/c2ccc([N+](=O)[O-])cc2S(=O)(=O)O)c(S(=O)(=O)O)c1, the outcome was “inactive”.
With O=C=NCCCCCCN=C=O the outcome was “inactive”.
In the case of COc1ccc2cc([C@H](C)C(=O)O)ccc2c1, the outcome is reported as “inactive”.
With C[Si](O[Si](C)(C)C)O[Si](C)(C)C the outcome was “inactive”.
In the case of C/C=C1/CC2C=CC1C2 (stereo unspecified), the outcome is reported as “inactive”.
For CC1CCC2CC1C2(C)C (stereo unspecified), the outcome was “inactive”.
In the case of c1ccc2c(c1)ccc1ccccc12, the outcome is reported as “inactive”.
For CCN(CC)CCCC(C)Nc1ccnc2cc(Cl)ccc12 (stereo unspecified), the outcome was “inactive”.
In the case of C=C(C)C(=O)Nc1ccc(Cl)c(Cl)c1, the outcome is reported as “inactive”.
In the case of OCCOCCOCCO, the outcome is reported as “inactive”.
For O=C(O)c1ccccc1C(c1ccc(O)cc1)c1ccc(O)cc1, the outcome was “inactive”.
In the case of CCCCCC1=CCCC1=O, the outcome is reported as “inactive”.
In the case of O=C(O)c1ccc2c(c1)C(=O)OC2=O, the outcome is reported as “inactive”.
For N[C@@H](Cc1cc(I)c(Oc2cc(I)c(O)c(I)c2)c(I)c1)C(=O)O, the outcome was “inactive”.
With O=C(O)c1cc(O)c(O)c(O)c1 the outcome was “inactive”.
For c1c[nH]cn1, the outcome was “inactive”.
For c1ccc2scnc2c1, the outcome was “inactive”.
In the case of C#CCN(C)Cc1ccccc1, the outcome is reported as “inactive”.
For CCCCCCCCCC, the outcome was “inactive”.
With O=C(O)[C@H](O)[C@@H](O)[C@H](O)[C@H](O)CO the outcome was “inactive”.
In the case of O=C(Oc1ccccc1)c1ccccc1, the outcome is reported as “inactive”.
In the case of CC(c1cc2ccccc2s1)N(O)C(N)=O (stereo unspecified), the outcome is reported as “inactive”.

Reference: PubChem BioAssay (Tox21)
Also: nearly all actives have a fitted effect of over 50% in size.
